Bioassay records (PubChem)
ClpP mod = qHTS Assay for Activators of ClpP. actives 1.9% (n = 340,000). purified B. subtilis ClpP, FRET peptide cleavage, 20 min. ATP-dependent Clp protease proteolytic subunit (Bacillus subtilis (strain 168)), P80244. AID 651965, 2013. Potency, µM (titrated, usually from 57.5 µM); active = well fitted falling curve with a large enough effect; inconclusive = small, poorly fitted or top-dose-only effect; inactive = no such curve, though single readings can be large or run the other way; note: the source files actives as falling curves though it sought activators and does not explain the sign; nearly all actives have a fitted effect of over 65% in size
Target sequence (P80244 whole entry, looked up): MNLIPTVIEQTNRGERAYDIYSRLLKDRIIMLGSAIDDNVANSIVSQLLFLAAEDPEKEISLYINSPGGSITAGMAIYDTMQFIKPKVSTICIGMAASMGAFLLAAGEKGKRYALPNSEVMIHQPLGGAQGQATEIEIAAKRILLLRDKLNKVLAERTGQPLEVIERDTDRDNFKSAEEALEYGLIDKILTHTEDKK
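FRET quenching reversal measured ClpP activation: 10 microg/mL B. subtilis ClpP at pH 8 with the FRET-FV decapeptide, read at 430 nm after 320 nm excitation. The 20-min minus 0-min signal was scaled between DMSO/no-enzyme wells and ADEP (5.8 microM final).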
D3 antag = qHTS of D3 Dopamine Receptor Antagonist: qHTS. actives 2.5% (n = 360,000). D3R cells, DiscoveRx beta-arrestin luminescence, antagonist mode; active compounds read low. AID 652054, 2013. max response, negative = inhibition, %. D(3) dopamine receptor (Homo sapiens), P35462; in the data active = max response below about -50%; inconclusive = no clear call, values can overlap the other calls
Target sequence (P35462 whole entry, looked up): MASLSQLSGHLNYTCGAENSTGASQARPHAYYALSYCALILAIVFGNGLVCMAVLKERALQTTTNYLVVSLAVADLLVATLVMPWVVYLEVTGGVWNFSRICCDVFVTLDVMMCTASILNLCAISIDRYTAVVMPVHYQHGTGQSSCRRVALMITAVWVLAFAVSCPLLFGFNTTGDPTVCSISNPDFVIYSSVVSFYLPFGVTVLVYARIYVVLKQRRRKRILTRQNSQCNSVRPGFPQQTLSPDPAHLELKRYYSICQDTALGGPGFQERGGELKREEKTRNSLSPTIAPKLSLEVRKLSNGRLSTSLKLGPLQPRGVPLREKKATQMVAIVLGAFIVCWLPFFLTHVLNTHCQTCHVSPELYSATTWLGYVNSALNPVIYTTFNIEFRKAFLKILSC
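Cells plated overnight at 1500 cells/well, then exposed to library compounds with dopamine controls for 90 minutes at 37 degrees C. DiscoveRx reagent added for 30–60 minutes at room temperature; luminescence read, quantitative HTS format.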
IL1B secr inh = qHTS for Inhibitors of Inflammasome Signaling: IL-1-beta AlphaLISA Primary Screen. THP-1 LPS/ATP IL-1B secretion, AlphaLISA, 16 h; active compounds read low. activity change, % at 57.5 µM. actives 4.7% (n = 360,000); in the data active = activity change below about -50%; inconclusive = mostly about -30% to -49%
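THP-1 cells pretreated 1 hr with compounds (up to 57.5 uM final), then stimulated with LPS (250 ng/mL final) plus ATP (1.25 mM final); secreted IL-1B measured by AlphaLISA after 16 hr, decreased signal indicating inhibition.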
D3 ag = qHTS of D3 Dopamine Receptor Agonist: qHTS. D(3) dopamine receptor (Homo sapiens), P35462. D3R DiscoveRx beta-arrestin cells, luminescence, 90 min. max activation, %. actives 0.58% (n = 410,000). AID 652048, 2013; in the data active = max activation above about 30%
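Cells at 1500/well, incubated overnight, then treated with pinned compounds (dopamine as control) for 90 min at 37 degrees C. DiscoveRx reagent added for 30 - 60 minutes at room temperature; luminescence read.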
DT40 TDP1 CPT = qHTS for Inhibitors of human tyrosyl-DNA phosphodiesterase 1 (TDP1): qHTS in cells in presence of CPT. chicken DT40 Tdp1-/-;hTDP1 cells + 20 nM CPT, ATP luminescence, 48 h. Potency, µM (highest dose often 46.2 µM), actives largely listed as inhibitors. actives 12% (n = 420,000). AID 686979, 2013; note: nearly all actives have a fitted effect of over 55% in size
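Chicken DT40 Tdp1-/- cells stably complemented with human TDP1 were seeded at 400 cells/well in medium containing 20 nM camptothecin, exposed to pin-transferred compounds, and grown at 37 °C for at least 48 hr. Viability was read as ATP luminescence.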
DT40 TDP1 no CPT = qHTS for Inhibitors of human tyrosyl-DNA phosphodiesterase 1 (TDP1): qHTS in cells in absence of CPT | Potency, µM (doses to about 46.2 µM), usual class: inhibitors | actives 15% (n = 420,000) | DT40 Tdp1-/- hTDP1 cells, no CPT, ATP luminescence, 48 h; note: nearly all actives have a fitted effect of over 55% in size
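Chicken DT40 Tdp1-/- cells stably complemented with human TDP1 were seeded at 400 cells/well with DMSO in place of 20 nM camptothecin. After compound pinning, cells grew at least 48 hr at 37 °C; viability read by CellTiter-Glo luminescence.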
A number is an active result; – = inactive; ? = inconclusive; · = no result given; ! = not active in a repeat; [ ] = remark or other dose. Compounds with a hit are over-represented: about 21% of the library has one in this group of screens. Unless noted, calls come from the whole dose curve; as a rule, active = well fitted inhibition curve with a large enough effect; inconclusive = small, poorly fitted or top-dose-only effect; inactive = flat fitted curve, though single readings scatter.

SMILES	ClpP mod	D3 antag	IL1B secr inh	D3 ag	DT40 TDP1 CPT	DT40 TDP1 no CPT
O=C(c1cccs1)c1cn(CCOc2ccccc2F)c2ccccc12	–	·	·	–	?	18µM
O=C(CNC(=O)c1ccc(F)cc1)Nc1ccccc1C(F)(F)F	–	–	–	–	–	–
CC(C)C(NC(=O)c1ccccc1)C(=O)OCn1nnc2ccccc2c1=O (stereo not drawn)	–	–	–	–	–	–
N#Cc1nc(COc2ccccc2Cl)oc1N1CCCC1	·	–	–	–	–	?
COc1cccc(-c2ccc(NC(=O)C3CCCN(Cc4cnc(N(C)C)s4)C3)cc2)c1 (stereo not drawn)	–	–	–	–	18.4µM	23.1µM
COc1ccc(OC)c(S(=O)(=O)n2cnc3ccccc32)c1	·	–	–	–	?	16µM
CCN(CC)C(=S)NC(=O)c1cc(OC)c(OC)c(OC)c1	·	–	–	–	–	–
COC(=O)c1ccccc1NC(=O)C1CCN(c2ncnc3c2nc2n3CCCCC2)CC1	–	–	–	–	21µM	16µM
CS(=O)(=O)N1CCN(C(=O)Cc2ccc(Br)cc2)CC1	–	–	–	–	–	–
CC(C)Oc1ccc(OCCCN2CCCCCC2)cc1	–	-83.9	–	–	–	–
COc1ccccc1-n1cc(CN2CCC3(CCC(CNC(=O)c4ccccc4)O3)CC2)cn1 (stereo not drawn)	·	·	·	·	–[9.04 µM]	–
Cc1cccc(Oc2nc3c(c(=O)n(C)c(=O)n3C)n2Cc2ccccc2)c1C	–	·	·	–	–	?
Cc1ccccc1OCC(O)Cn1c(=N)n(CCN2CCCCC2)c2ccccc21 (stereo not drawn)	–	·	·	–	5.8µM	4.6µM
COc1ccc(N2CCN(S(=O)(=O)c3ccc4c(c3)CC(C)N4C(=O)C3CC3)CC2)cc1 (stereo not drawn)	–	–	–	–	–	–
NC(=O)C1Cc2ccccc2CN1C(=O)c1cc(C2CC2)nn1-c1ccccc1 (stereo not drawn)	–	–	–	–	–	–
COc1ccc(OC)c(NC(=O)C2(C)CCN2Cc2ccsc2)c1 (stereo not drawn)	–	–	–	–	16.4µM	11.6µM
O=C(c1cccc(C(=O)N(c2ccccn2)C2CCCCC2)c1)N(c1ccccn1)C1CCCCC1	·	-54	–	–	12µM	9.2µM
Cc1ccc(C(=O)N/N=C(/CC(=O)c2cccs2)C(F)(F)F)cc1	–	–	–	–	7.3µM	9.2µM
Cc1cc(C)c2oc(-c3cccc(N)c3)nc2c1	–	–	–	–	?	?
O=S(=O)(NCc1ccccc1)c1ccc(Br)c2nsnc12	·	–	-72	–	–	–
Cc1c(-c2ccccc2)nc2ccccc2c1C(=O)Oc1ccc([N+](=O)[O-])cc1	–	–	-50.9	–	8.2µM	5.8µM
C/C(=N\NC(=O)c1ccc(N/N=C(\C)c2ccc(O)cc2)cc1)c1ccc(O)cc1	?	–	–	–	21µM	8.2µM
CC1(C(=O)Nc2ccc3[nH]ncc3c2)CCN1C(=O)CC(c1ccccc1)c1ccccc1 (stereo not drawn)	–	–	–	–	?	?
Cc1cccc(NC(=O)/C=C/c2ccc([N+](=O)[O-])s2)c1	–	?	-97	–	2.6µM	2.6µM
CN(C)CCNC(=O)c1ccccc1-c1cc2ccccc2c(=O)o1	·	–	–	–	–	–
SMILES	ClpP mod	D3 antag	IL1B secr inh	D3 ag	DT40 TDP1 CPT	DT40 TDP1 no CPT
C/C(=N/O)c1ccc2c(c1)OCCOCCOc1cc(/C(C)=N/O)ccc1OCCOCCO2	–	–	–	–	?	16µM
Cc1c(C(=O)NN2CCN(C)CC2)cccc1[N+](=O)[O-]	–	–	–	–	–	–
COC(=O)c1sccc1S(=O)(=O)N1CCN(c2cc(Cl)ccc2C)CC1	–	·	·	–	?	?
Cc1cccc(Nc2nc(-c3c(C)nc4ccccn34)cs2)c1	–	–	-96.1	–	13µM	11.2µM
CCC(C)Sc1cccc(-c2nc3cc(C)ccn3c2NC2CCCCC2)c1 (stereo not drawn)	14µM!	–	-82!	–	16µM	15µM
Cn1c(=O)cc(OCC(=O)NCCCN2CCN(c3ccccc3F)CC2)c2ccccc21	–	?	–	–	?	?
Cc1ccc(-c2nnn3c2nc(NCc2ccc4c(c2)OCO4)c2ccccc23)cc1	?	·	·	–	?	?
O=C(CCCOc1ccc(Cl)cc1Cl)N/N=C/c1ccccc1	–	–	–	–	?	?
O=C1CC(c2ccco2)Cc2nc(Nc3ccc(F)cc3)ncc21 (stereo not drawn)	–	–	?	–	?	23µM
COC(=O)Cn1c(=NC(=O)c2ccc3c(c2)OCCO3)sc2ccccc21	–	·	·	–	–	–
CC(c1ccccc1)N1CCn2c(nc3cc(NC(=O)NC4CCCCC4)ccc32)C1 (stereo not drawn)	?	–	–	–	22µM	22µM
Cc1ccccc1-n1nc(CO)c(C(=O)NCC(c2ccccc2)c2ccccc2)n1	–	·	·	–	?	21µM
O=C(Nc1ccc(Br)cc1)C1OCCc2ccccc21 (stereo not drawn)	·	–	–	–	–	–
CC1CN(C(=O)c2cc(S(=O)(=O)N(C)c3ccc(F)cc3)ccc2Cl)CC(C)O1 (stereo not drawn)	–	–	–	–	2.31µM	1.03µM
CC(C)NC(=O)N1CC[C@@]2(CCCN(C(=O)c3ccncc3)C2)C1	·	·	·	·	–	–
CN(C)c1ccc(NC(=O)Nc2ccc3c(c2)c(=O)n(C)n3Cc2ccccc2)cc1	–	–	–	–	23µM	16µM
CC1(c2ccccc2Cl)NC(=O)N(CC(=O)Nc2ccc(N3CCCCC3)cc2)C1=O (stereo not drawn)	–	–	–	–	?	21µM
CCOC(=O)c1c(CSc2ccccc2)n(C)c2ccc(O)c(CN3CCN(C)CC3)c12	–	–	–	–	?	?
COc1ccc(-c2nnc(C3CCN(C(=O)c4ccccc4F)CC3)o2)cc1	–	·	·	–	5.2µM	4.6µM
COc1ccc(C)cc1N(C)C(=O)CCc1nc(-c2ccccc2F)no1	–	·	·	–	18µM	?
CCOc1ccc(OCCC(=O)NNC(=O)c2cc(OC)c(OC)c(OC)c2)cc1	–	–	–	–	–	–
